Anthrax LF inh2: inhibitors of Bacillus anthracis lethal factor protease; P15917; inhibition, % at 10 µM; 0.12% of 360,000 active; multiplex microsphere protease cleavage assay, LF; also: plate controls were buffer without enzyme for full effect and enzyme alone for no effect
Bead autofluor: compound fluorescence in toxin protease inhibitor counterscreen. compound autofluorescence counterscreen, microsphere flow cytometry; stronger effect = higher value. fluorescence intensity (test concentration not listed). 3.1% of 360,000 active; in the data active = fluorescence intensity above about 16000; inconclusive = no clear call, values can overlap the other calls
BoNT F protease: inhibitors of Botulinum neurotoxin F light chain protease | Multiplex microsphere protease cleavage assay, flow cytometry | 0.22% of 360,000 active | inhibition, % at 10 µM; in the data active = inhibition above about 35%, passing the limit was not always enough; inconclusive = no clear call, values can overlap the other calls; also: plate controls were buffer without enzyme for full effect and enzyme alone for no effect
BoNT A protease: inhibitors of Botulinum neurotoxin A light chain protease. multiplex microsphere protease substrate cleavage, flow cytometry. inhibition, % at 10 µM. 0.17% of 360,000 active; also: plate controls were buffer without enzyme for full effect and enzyme alone for no effect
MazEF act: activators of E. coli MazEF toxin-antitoxin RNase | AID 504720 | activation, % at 20 µM | 0.32% of 350,000 active | FAM/BHQ RNA-DNA oligo cleavage fluorescence, 5 h | P0AE70; in the data active = activation above about 50%
An asterisk follows results filed as active; ? = inconclusive; / = no result shown. The list is not random: actives were taken first. Their share in the collection is about 3.7%. Rule as the data show it, unless noted: active = inhibition above about 30%; inconclusive = no clear call, values can overlap the other calls; inactive = below that.

SMILES | Anthrax LF inh2 | Bead autofluor | BoNT F protease | BoNT A protease | MazEF act
O=C(Nc1ccc2c(c1)oc1ccccc12)c1ccc2c(c1)OCO2 | -9 | 8804 | -1 | 1 | -17
c1ccc(CCc2nn3c(Cn4cnc5ccccc54)nnc3s2)cc1 | 1 | 7717 | -5 | 0 | -7
CN(CC(=O)N1CCCc2c1c(=O)oc1ccc(O)cc21)Cc1ccccc1 | 0 | 20887* | -5 | -4 | 5
CC1(C)CC2(CCO1)C(Nc1ccccc1)=NC(=S)N2c1ccccc1 (stereo unspecified) | / | / | / | / | -4
N#Cc1ccc(CSc2nnc(Cc3cccs3)n2Cc2ccco2)cc1 | 4 | 3336 | 4 | 0 | 25
CCn1c(SCC(=O)N/N=C/c2ccc(C)o2)nnc1-c1ccccc1 | -2 | 22380* | 0 | ? | 2
COc1ccc(NC(=O)C(NC(=O)OC(C)(C)C)C(C)OCc2ccccc2)cc1 (stereo unspecified) | 0 | 21191* | -8 | ? | -9
COc1cccc(-c2nc(N3CCCCC3)c3ccccc3n2)c1O | -4 | 5096 | 4 | 0 | 4
CC1(C)Cc2nc3sc4c(=O)n(CC(=O)NCc5ccco5)cnc4c3cc2CO1 | -4 | 19965* | 12 | ? | 5
Cc1c(NC(=O)c2cc(-n3cnnc3)ccc2Cl)cccc1-c1nc2ccccc2o1 | -6 | 2147 | -19 | 0 | 19
O=C(COc1ccc2c(-c3ccccc3)cc(=O)oc2c1)NCC(O)c1ccccc1 (stereo unspecified) | 2 | 5581 | -5 | 0 | -19
COc1ccccc1Nc1nc2ccc(C)cc2cc1C#N | 1 | ? | 24 | 6 | 78*
Cc1ccc([N+](=O)[O-])cc1NC(=S)NC(=O)CC(C)(C)C | 1 | 19100* | 1 | 2 | 6
COc1ccc(Br)c(C(=O)N(C)CC(=O)Nc2ccc(N3CCOCC3)cc2)c1 | -17 | 21018* | -105 | -64 | 1
Cc1ccc(N2C(=O)CC(Cc3cc(C)cc(C)c3)C2=O)cc1 (stereo unspecified) | -6 | 4208 | -2 | -1 | 2
COc1nn(C(C)C(=O)N2N=C(C(F)F)CC2(O)C(F)F)cc1[N+](=O)[O-] (stereo unspecified) | 3 | 20181* | -1 | -1 | -1
O=C(CSc1nc2ccccc2c(=O)n1CC1CCCO1)N1CCN(c2ccccc2)CC1 (stereo unspecified) | -1 | 21377* | 2 | 2 | -6
COc1ccc(F)cc1-c1cc(NC=O)c2ncc(-c3cc(OC)c(OC)c(OC)c3)n2c1 | -4 | 3876 | -4 | -1 | /
C=CCSc1nc2sc3c(c2c(=O)n1-c1ccc(C)cc1)CCN(C)C3 | 1 | 4217 | -5 | 36* | 1
C(=N\NC1=Nc2cccc3cccc1c23)/c1ccccc1 | 4 | 2655 | -7 | 13 | 509*
COc1ccc(NC(=O)C2CCN(C(=O)c3ccccc3)CC2)c(OC)c1 | -5 | 8888 | -12 | 0 | 5
COc1ccc2nc(C)cc(Sc3nc4ccccc4s3)c2c1 | 0 | 3794 | 9 | -1 | 0
CCOc1c(Cl)cc(CNC(C)(C)CC(C)(C)C)cc1OC | -4 | 21728* | 4 | 4 | -10
CCOC(=O)C1=C(C)NC(C)=C(C(=O)OCC)C1C(=O)OCC(=O)NCc1ccc(F)cc1 | -5 | ? | -5 | -5 | 1
COc1ccc2c(c1)CCc1c(C(=O)Nc3ccc(OC)c(OC)c3)noc1-2 | -1 | 20591* | -3 | -2 | -4
SMILES | Anthrax LF inh2 | Bead autofluor | BoNT F protease | BoNT A protease | MazEF act
Cc1ccccc1-c1nn[nH]n1 | 0 | 21118* | -5 | -5 | -2
O=C(CSc1nc2ccccc2c(=O)[nH]1)Nc1ccc(C(=O)O)cc1 | 0 | ? | -12 | -5 | 7
O=C(Cn1nnc(-c2ccc(N3CCOCC3)cc2)n1)OC1CCCCC1 | -3 | 21996* | 4 | 2 | -12
Cc1ccccc1NC(=O)Nc1c(C)n(C)n(-c2ccccc2)c1=O | 1 | 6594 | -2 | -1 | 2
N#C/C(=C\c1ccc([N+](=O)[O-])o1)c1nc2ccccc2[nH]1 | / | / | / | / | -20
O=C1Nc2cc(Cl)ccc2C1(N1CCNCC1)C(F)(F)F (stereo unspecified) | -7 | 18877* | -1 | 2 | 6
CCOc1ccccc1C1CC(=O)Nc2cc3c(cc21)OCCO3 (stereo unspecified) | -2 | 16905* | -4 | -3 | -8
Cc1ccc(-c2nc3ccc(Br)cn3c2Cc2cccc(F)c2)cc1 | 2 | 5204 | -8 | 3 | /
Cc1ccc(C(=O)Nc2ccccc2C(=O)O)cc1S(=O)(=O)NCc1ccccc1 | -1 | 2595 | 2 | 0 | -1
Cc1ccccc1-c1nnc(SCC(=O)Nc2ccc(Cl)cc2)n1N | -1 | 15729 | 1 | 2 | -2

High-throughput results (PubChem)
